# A selection: hits, their analogues and other compounds. The true share with any hit is near 1.7%.
# Yp Topo-I inh – blocks Yersinia pestis topoisomerase I activity; activity, % at 10 µM; actives 0.064% (n = 360,000); Y. pestis Topo-I cleavage product accumulation, plate reader; in the data active = activity above about 50%, passing the limit was not always enough; inconclusive = no clear call, values can overlap the other calls
# PriA SSB inh – inhibitors of Klebsiella pneumoniae PriA binding to SSB C-terminal tail; actives 0.6% (n = 430,000); inhibition, % at 33 µM; AlphaScreen SSBct-PriA binding, biotinylated peptide; in the data active = inhibition mostly above about 37%, no sharp cut-off; inactive = mostly below about 20%;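 also: plate controls were negative control peptide for no effect and reference peptide for full effect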
# PrP UTR inh – inhibition of PrP 5' UTR reporter expression; cell-based PrP 5' UTR mRNA reporter, plate reader; inhibition, % (test concentration not listed); actives 0.35% (n = 340,000); in the data active = inhibition above about 52%; also: 0 = median of the neutral control wells
# BJeLR lethal – BJeLR cell viability loss. actives 0.17% (n = 300,000). BJeLR (HRASV12) viability, CellTiter-Glo ATP luminescence, 48 h. inhibition, % (no concentration beside the values); in the data active = inhibition above about 50%; inconclusive = no clear call, values can overlap the other calls
# PfHsp40 yeast – restores yeast growth despite PfHsp40 toxicity; S. cerevisiae expressing PfHsp40, growth rescue, ATP luminescence; growth rescue, % at 12.5 µM; actives 0.68% (n = 340,000); in the data active = growth rescue above about 28%, passing the limit was not always enough; inconclusive = no clear call, values can overlap the other calls;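 also: yeast W303a lacking pdr1 and pdr3 grown in galactose medium; growth measured after three days at 30 °C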
# PrPC TRFRET – reduces human prion protein on the cell surface. P04156. cell surface PrPC, TR-FRET read-out. inhibition, % at 13.8 µM. actives 0.43% (n = 370,000). AID 720596; in the data active = inhibition above about 24%; also: 0% = median of the test wells and 100% = reference compound wells
# The depositor's hits bear a star; ? = inconclusive; . = no result given; ! = not confirmed by another sample.
SMILES,Yp Topo-I inh,PriA SSB inh,PrP UTR inh,BJeLR lethal,PfHsp40 yeast,PrPC TRFRET
O=[N+]([O-])c1cc(-n2cccc2)ccc1N1CCOCC1,-8,47*,-23,-11,0,-19
COc1cc2c(c3ccccc13)CCCC2=O,1,-9,-16,.,0,0
CC(=O)Nc1ccc(-c2csc(N/N=C(/C)c3ccccc3)n2)cc1,3,.,-26,12,90*,-5
COc1ccc(C)cc1-n1ccn(Cc2ccncc2)c(=O)c1=O,.,-8,.,.,.,.
COc1ccc(C=C2C=C(C(C)(C)C)C(=O)C(C(C)(C)C)=C2)cc1OC,-4,-7,-20,80*,-1,-1
COC(=O)C1=NNC2(c3ccc(Cl)cc3)C(=O)N(c3ccc(Cl)cc3)C(=O)C12 (stereo not drawn),6,7,-12,8,45*,-1
O=C(Cc1ccc(Cl)s1)Nc1cccc(-c2nc3ccccc3o2)c1,.,-3,.,.,.,.
Nc1c2ccccc2nc2ccccc12,-12,8,-31,89*!,2,12
CCOC(=O)CSc1nc2c(c(=O)n1-c1ccc(OCC)cc1)SCC2,-4,-7,-15,-10,40*,-2
O=C(O)c1ccc2c(c1)C1C=CCC1C(c1cc3c(cc1Br)OCO3)N2 (stereo not drawn),0,-8,-21,4,65*,1
COc1ccc(C(=O)COC(=O)c2cc(OC)c(O)c(OC)c2)cc1,.,-3,.,.,.,.
COc1ccccc1NC(=S)NCCc1c[nH]c2ccccc12,-11,45*,-2,-1,1,-3
Cc1cnc(C(=O)OCC(=O)Nc2c(Cl)cc(Cl)cc2Cl)cn1,0,-6,-28,.,63*,3
Cc1cc(C)c(-c2nnc(NC(=O)COc3ccc(Cl)cc3Cl)s2)c(C)c1,.,4,.,.,.,.
CC1CCN(C2=C(NS(=O)(=O)c3ccc(Br)cc3)C(=O)c3ccccc3C2=O)CC1,19,70*,-28,8,2,-35
Cc1ccc(O)c(N=Cc2cc(Cc3ccccc3)cc([N+](=O)[O-])c2O)c1,-12,-1,-26,-1,124*,-3
CCc1ccc(Nc2n[n+](-c3ccccc3)c(-c3c(Cl)cccc3Cl)s2)cc1,3,66*,-12,30,-1,12
O=Nc1c(O)n(Cc2ccc(Cl)cc2)c2ccccc12,27,10,-17,-2,12,-3
Nc1nc(-c2ccccn2)nc(N)c1Cc1c(F)cccc1Cl,-2,35,-8,6,0,12
O=[N+]([O-])c1ccc(N2CCCC2)cc1N1CCCCC1,.,97*,.,.,.,.
CCS(=O)(=O)c1ccc(C(=O)Nc2ccc3c(c2)C(=O)NC3=O)cc1,.,-17,.,.,.,.
COc1ccc(-c2nc(-c3cn(CC(=O)Nc4cc(Cl)ccc4C)cn3)no2)cc1,.,-7,.,.,.,.
CCC(C)Sc1ccc(-c2nc3ccc(C)cn3c2NCc2ccccc2)cc1OC (stereo not drawn),3,29,-12,4,22,.
CCCN1CCCc2cc(CCNS(=O)(=O)c3ccc(OC)c(F)c3)ccc21,.,66*,.,.,.,.
COCCN(CCOC)S(=O)(=O)c1ccc(C(=O)Nc2ncc(-c3ccccc3)s2)cc1,.,-11,.,.,.,.
SMILES,Yp Topo-I inh,PriA SSB inh,PrP UTR inh,BJeLR lethal,PfHsp40 yeast,PrPC TRFRET
COc1cccc(NC(=S)NCCC(c2ccccc2)c2ccccc2)c1,17,-8,-13,-10,3,9
COc1ccc(OC)c(Nc2nc(CC(=O)Nc3ccc4c(c3)OCCO4)cs2)c1,.,33*,.,.,.,.
OC(CN1CCc2ccccc2C1)CN1c2ccccc2Sc2ccccc21 (stereo not drawn),.,54*,.,.,.,.
Cc1ccc(OCCCC(=O)Nc2nc3ccccc3[nH]2)cc1,9,-2,-82,-2,1,7
CCOC(=O)CSc1nc2ccccc2n2c(C)nnc12,3,8,-13,-8,0,-6
Cn1c(/C=N/Nc2nc3ccccc3[nH]2)nc2ccccc21,-13,.,-121,-1,5,-13
O=C(N/N=C/c1sc2ccccc2c1O)c1cccc2ccccc12,4,.,18,34,32*,-4
CCCOc1cccc(C2C(C(=O)c3cc4ccccc4o3)=C(O)C(=O)N2c2cc(C)on2)c1 (stereo not drawn),3,-6,-20,1,-1,10
COc1ccccc1N=Nc1ccc(O)c2ncccc12,4,2,-9,23,4,-16
COc1cccc(/C=N/Nc2nccnc2Cl)c1O,2,.,48,18,88*,2
CSC1=N/C(=C\c2cccnc2)C(=O)N1c1ccccc1,-2,-13,-20,7,-2,0
CN(C)CCCN1C(=O)C(O)=C(C(=O)c2ccco2)[C@H]1c1cccnc1,.,-24,.,.,.,.
O=C(COc1ccc(Cl)cc1)NCCn1ncc2c(=O)n(Cc3cccc(Cl)c3)cnc21,.,-6,.,.,.,.
CN(Cc1ccccc1)c1oc(COc2ccc(F)cc2)nc1C#N,.,64*,.,.,.,.
C[C@]12C(=O)N(c3ccccc3)C(=O)N1[C@@H]1c3ccccc3OC[C@@H]1[C@H]2c1ccccc1,16,-18,1,-2,0,6
Cc1cc(C)nc(SCc2ccc(Cl)cc2)n1,16,-16,-11,-7,0,-3
O=C(Nc1ccc(Cl)cc1-c1nc2ccccc2[nH]c1=O)c1ccc(Br)o1,.,-23,.,.,.,.
O=C(Nc1ccc(Cl)c(Cl)c1)C1CC(=O)N(c2ccc(Br)cc2)C1 (stereo not drawn),-5,-18,-3,5,31*,1
CC(=O)c1cccc(NC(=O)C2CN(C(=O)c3ccc4c(c3)OCO4)C2)c1,.,-5,.,.,.,.
CCOc1ccc(C2C(C(=O)c3ccc(C)o3)=C(O)C(=O)N2c2cc(C)on2)cc1OC (stereo not drawn),-9,7,-17,-3,0,-5
O=[N+]([O-])c1cc(Cl)ccc1Nc1ccc(O)cc1,.,103*,.,.,.,.
CCc1ccc([C@@H]2CC=C(C(=O)O)[C@H](c3cccc(Cl)c3)N2S(=O)(=O)c2ccc(C)cc2)cc1,2,-10,-20,.,156*,10
Cc1nn(C(=O)c2ccc(F)cc2)c(C)c1Sc1ccc(F)cc1,.,-14,.,.,.,.
Cc1nc2ccc(C(=O)NCc3ccc4c(c3)OCO4)cc2s1,-10,-6,-10,1,589*,1
COc1cccc(/C=N/NC(=O)c2cc(-c3cccn3C)n[nH]2)c1O,-8,.,12,2,160*,3
SMILES,Yp Topo-I inh,PriA SSB inh,PrP UTR inh,BJeLR lethal,PfHsp40 yeast,PrPC TRFRET
Cc1ccc(NC(=O)CSCC(=O)N2CCN(c3cccc(C(F)(F)F)c3)CC2)cc1,18,-4,-4,5,41*,2
Cc1nc(N(C)C)nc(C)c1NC(=O)Nc1cccc(F)c1C,.,3,.,.,.,.
CC(C)(C)c1ccc(NC(=O)N2CCOC3(CCOCC3)C2)cc1,.,-11,.,.,.,.
COc1ccc2nc3ccccc3nc2c1N,-18,48*,-62,4,0,-37
O=C(c1ccccc1F)N1CCC(CSCc2ccco2)CC1,.,12,.,.,.,.
O=C(CN1C(=O)NC2(CCOc3ccccc32)C1=O)Nc1nc(-c2ccccn2)cs1 (stereo not drawn),.,111*,.,.,.,.
CCN(C(=O)COC(=O)c1cccc2ccccc12)c1c(N)n(Cc2ccccc2)c(=O)[nH]c1=O,18,-5,9,.,1,7
CC(C)C(=O)Nc1ccc(-n2cnc(C(=O)NCCc3ccc(Cl)cc3)c2)nc1,.,10,.,.,.,.
C[n+]1c(-c2ccccc2)cc2c(=Cc3ccccc3)c3ccccc3n21,-14,31,-14,.,170*,-41
Cc1ccc(-c2nc(Nc3cccc(O)c3)c3ccccc3n2)cc1,-30,-6,-13,-18,30*,2
COc1ccccc1NCC(=O)c1ccc(Cl)cc1,98*,3,-11,3,-1,3
CNC1=C(N(C(C)=O)c2ccc(Br)cc2)C(=O)c2ccccc2C1=O,-11,7,-44,51*,77*,-22

# Compound activity deposited in PubChem BioAssay by several laboratories.
